The supplement of paper PMC9433436
± gives the standard deviation of the averaged measurements. The full ranking holds about 4,100 sequences; the median of “relative kcat/Km (krel) vs genomic leader AAAGAU” is about 1.7, and the highest 2% start at about 6.5. What follows is part of a selection rich in the highest values, with near analogues and random picks from the rest.

Target: T1, E. coli RNase P holoenzyme (M1 P RNA + rnpA protein) (UniProt P0A7Y8)
T1 sequence: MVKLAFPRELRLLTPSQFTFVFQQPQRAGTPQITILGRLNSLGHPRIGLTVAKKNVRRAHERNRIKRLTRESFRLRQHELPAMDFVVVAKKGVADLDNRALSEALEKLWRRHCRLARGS
Experiment: relative kcat/Km (krel) vs genomic leader AAAGAU (relative (reference leader = 1)); higher = faster RNase P cleavage
Outline: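 Under multiple-turnover conditions at 37 °C, a precursor tRNA-Met pool randomized at leader positions −6 to −1 was processed by E. coli RNase P holoenzyme (P RNA plus C5 protein) in 50 mM Tris-HCl pH 8, 100 mM NaCl, 17.5 mM MgCl2. The remaining precursor was gel-purified at ~5–30% conversion, then converted to cDNA libraries and Illumina-sequenced. Relative kcat/Km (krel) came from read ratios by internal competition kinetics, normalised to the genomic leader, with two technical replicates averaged.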

[1] = fraction of substrate reacted: ~9-10% (9.79% repeat 1, 9.1% repeat 2)
[2] = fraction of substrate reacted: ~13-16% (15.68% repeat 1, 13.17% repeat 2)
[3] = fraction of substrate reacted: ~26-29% (28.66% repeat 1, 26.4% repeat 2)

Sequence	relative kcat/Km [1]	relative kcat/Km [2]	relative kcat/Km [3]
GGAGCT	1.22 ± 0.62	0.705 ± 0.57	1.64 ± 0.58
CCCTAT	3.137 ± 0.006	5.47 ± 1.1	7.09 ± 3.1
GATTAG	2.16 ± 2.1	2.42 ± 0.093	3.68 ± 1.1
GTCCTT	3.67 ± 1	4.82 ± 0.56	7.02 ± 2.8
AGTGTT	0.435 ± 0.024		1.34 ± 0.99
CACGTA	1.91 ± 1.1	2.23 ± 0.31	3.56 ± 1.4
TAATAA	3.59 ± 2	4.41 ± 0.57	5.5 ± 2.2
CCCTGT			1.59 ± 0.87
GGAGAG			1.19 ± 0.14
TATTAC	3.92 ± 1.1	5.68 ± 0.93	7.86 ± 3.4
GACATT	3.42 ± 0.26	4.33 ± 1.3	6.4 ± 3.1
TACTTG		0.792 ± 0.45	2.68 ± 1.1
CGCCGT	0.516 ± 0.5		1.06 ± 0.75
GAGCAG		0.164 ± 0.047	1.27 ± 0.062
GGGATA		0.415 ± 0.34	
ACCTGC	3.58 ± 3.5	3.61 ± 2.3	5.37 ± 2.5
TATTGA	3.87 ± 0.33	4.42 ± 1.1	6.93 ± 3.1
GATCGA	2.37 ± 0.82	2.79 ± 1.2	4.26 ± 1.2
TAATAT	3.78 ± 1.4	5.05 ± 0.28	7.45 ± 3.4
CCTAGA	3.14 ± 2.6	2.71 ± 0.26	3.57 ± 0.52
TGTATG			1.93 ± 0.25
TTCCCC	3.49 ± 1.7	4.17 ± 0.71	5.59 ± 1.9
TCTTAT	4.12 ± 1.9	5.44 ± 1.1	8.21 ± 3.5
ATCGTA	3.1 ± 0.36	3.67 ± 0.92	5.45 ± 2.6
TAATTA	2.15 ± 1.5	2.05 ± 0.57	2.99 ± 1.1

Sequence	relative kcat/Km [1]	relative kcat/Km [2]	relative kcat/Km [3]
ACCTAG	2.77 ± 2.8	2.93 ± 0.56	4.27 ± 0.99
GGCGGT			1.38 ± 0.92
CTCGAT	1.97 ± 0.027	2.48 ± 1.3	4.24 ± 2.1
ACGCAA	1.95 ± 1.4	1.95 ± 0.18	2.25 ± 0.13
TGAACT	1.41 ± 0.67	1.85 ± 0.71	2.58 ± 0.76
GACGAC	3.35 ± 0.49	5.87 ± 1.6	7.89 ± 2.8
ACTCAC	2.6 ± 1.1	2.87 ± 0.13	4.43 ± 1.7
AAGAAT	2.06 ± 0.33	1.89 ± 0.36	3.17 ± 1.4
TGAGAC	2.71 ± 1.3	2.56 ± 0.093	4.48 ± 1.3
GTTTTA	2.83 ± 1.7	2.56 ± 0.17	3.52 ± 1
TTGCAA	1.54 ± 0.37	2.13 ± 0.72	2.92 ± 0.97
CCCCAA	3.03 ± 1.2	3.57 ± 0.21	4.97 ± 1.6
CGCCAT	3 ± 0.35	4.6 ± 1.3	6.07 ± 2.5
CGTTAA	3.62 ± 0.3	5.04 ± 1.6	7.04 ± 2.8
CGTTAC	3.84 ± 0.72	5.28 ± 1.9	7.82 ± 2.9
GTTCAC	3.88 ± 0.89	4.82 ± 0.92	6.76 ± 2.6
TCCTAG	2.56 ± 0.72	3.4 ± 0.46	6.01 ± 2.7
CTTGGA	1.23 ± 1.1	1.2 ± 0.45	1.15 ± 0.8
TTGTTC	1.96 ± 0.092	2.08 ± 0.17	3.27 ± 1.5
TTGAGA	2.45 ± 0.5	2.31 ± 0.38	3.09 ± 0.91
AATTAG		1.34 ± 0.23	3.09 ± 1.5
TGCGAA	1.78 ± 0.26	1.82 ± 0.69	2.43 ± 0.68
GGGCAA		1 ± 0.65	1.5 ± 0.79
TTCCAT	4.71 ± 0.96	7.43 ± 1.3	10.3 ± 4.6
AGAGAT	0.682 ± 0.45	1.15 ± 0.6	1.75 ± 0.4

Sequence	relative kcat/Km [1]	relative kcat/Km [2]	relative kcat/Km [3]
CCCTCA	2.47 ± 1.3	3.63 ± 0.37	3.95 ± 0.28
AGTGTG			0.473 ± 0.33
ACAAAC	1.92 ± 1.6	1.88 ± 1.1	2.42 ± 0.36
GAGGTG			0.61 ± 0.57
ACCAAG		0.763 ± 0.21	2.7 ± 0.17
ATTTGC	3.17 ± 0.9	3.69 ± 0.87	5.35 ± 1.6
CTCATT	3.69 ± 1.4	5.23 ± 0.62	7.36 ± 3
GGTAAG	1.39 ± 1.3	0.931 ± 0.053	2.32 ± 1.1
GTTTAA	3.62 ± 0.62	4.49 ± 0.5	6.31 ± 3
GCCTTA	2.94 ± 1.2	3.35 ± 0.54	5.21 ± 1.5
CACGAG	1.8 ± 0.22	2.47 ± 1.2	3.69 ± 1.2
ATCCAC	4.03 ± 1.7	4.47 ± 0.19	6.76 ± 2.2
GACGCC	3.241 ± 0.028	4.62 ± 1.3	6.69 ± 2.6
GTCATT	4.45 ± 1.6	5.21 ± 2	8.08 ± 4
TACGAT	2.93 ± 1.5	2.79 ± 0.68	3.63 ± 1.5
TCCTAC	4.6 ± 1.6	5.74 ± 0.95	9.69 ± 4.1
TGGAGG			0.887 ± 0.34
ATCTAA	4.39 ± 1.5	5.55 ± 1.1	8.58 ± 3.4
TACGAA	2.87 ± 0.059	5.68 ± 1	8.44 ± 3.8
TCCGCC	4.39 ± 0.68	5.9 ± 0.79	7.97 ± 3.5
GCTATG			1.51 ± 0.12
TAATCG		0.624 ± 0.13	1.73 ± 0.43
CCGCAG			1.14 ± 1.1
AACGAC	3.67 ± 0.53	4.57 ± 1.6	5.98 ± 2.1
AGCACG			1.13 ± 0.11

Sequence	relative kcat/Km [1]	relative kcat/Km [2]	relative kcat/Km [3]
AGTTCT	2.55 ± 0.89	3.08 ± 1.2	4.6 ± 1.6
TTCTGT			2.43 ± 1.9
CTCTAA	4.48 ± 1.2	6.21 ± 1.1	8.82 ± 3.7
CTACTT	2.09 ± 0.14	2.2 ± 0.49	2.49 ± 0.63
AACCCG			0.785 ± 0.38
CTCCTC	3 ± 1.3	3.49 ± 0.19	4.95 ± 1.7
ACCAAA	2.83 ± 2.3	3.55 ± 0.63	4.37 ± 0.92
GGTTAC	0.591 ± 0.54	1.09 ± 0.22	2.13 ± 0.98
TTCCTC	4.47 ± 1.9	5.25 ± 0.81	6.88 ± 2.5
ACCGAG	2.58 ± 2.5	0.833 ± 0.22	2.44 ± 0.21
CTAGAT		1.15 ± 0.17	1.83 ± 0.17
ATCTCG	2.52 ± 2	2.14 ± 0.37	3.55 ± 1.2
TTCTTT	4.38 ± 0.77	6.36 ± 1.2	8.65 ± 4
GACCGA	3.3 ± 0.89	4.27 ± 2.1	6.73 ± 2.8
CCCCGA	3.63 ± 1.8	4.05 ± 0.29	4.96 ± 1.9
CTCTAT	4.59 ± 0.51	6.38 ± 1.7	9.17 ± 4
TGTCAA	3.03 ± 1.6	3.56 ± 0.18	5.75 ± 2.1
TTCCTG			1.68 ± 1.1
AGTTTA	2.86 ± 0.36	3.18 ± 0.34	4.93 ± 2.3
TCCAAT	3.48 ± 2.1	4.14 ± 0.76	6.63 ± 2.2
TTGTCG			1.07 ± 0.3
GCCTGG			0.776 ± 0.2
ATCAGT		1.79 ± 1.8	2.19 ± 2.2
TGGTCT			0.817 ± 0.39
TACGTT	1.82 ± 0.88	1.95 ± 0.067	2.61 ± 1

Sequence	relative kcat/Km [1]	relative kcat/Km [2]	relative kcat/Km [3]
GGCATT	1.85 ± 0.77	2.15 ± 0.27	3.37 ± 1.4
TGTATC	1.92 ± 0.29	2.43 ± 0.36	4 ± 1.6
TCTCGG	1.19 ± 1.1	0.684 ± 0.45	1.04 ± 0.15
CTTGTG			0.748 ± 0.26
GTATTT	3.06 ± 2	3.71 ± 0.4	5.37 ± 1.9
ATGACA	1.94 ± 1.6	1.85 ± 0.61	2.06 ± 0.28
ACATAC	3.09 ± 1.3	3.78 ± 0.48	6.1 ± 2.7
TTTGCT	0.76 ± 0.28	0.721 ± 0.56	0.983 ± 0.097
TTCAAG	2.98 ± 2.4	3.38 ± 0.47	5.77 ± 2
CAATAT	3.27 ± 0.33	4.46 ± 0.96	6.37 ± 3
AGTTAG	2.06 ± 1.1	2.34 ± 0.29	4.77 ± 1.3
TTCGAC	5.66 ± 1.9	7.11 ± 1.7	10.2 ± 4.3
CCCTAC	4.32 ± 1.6	5.08 ± 2.3	7.32 ± 3.6
AGCTAT	4.03 ± 1.8	3.39 ± 1.1	5.23 ± 1.9
CAGAGG			0.599 ± 0.16
CAAAAA	1.14 ± 0.13	0.985 ± 0.72	2.42 ± 0.98
TTTCTA	2.15 ± 0.72	2.3 ± 0.57	2.89 ± 1.2
ACCGAC	2.3 ± 2.1	3.17 ± 0.29	4.58 ± 1
TTATAG	2.25 ± 1.6	2.63 ± 0.53	4.22 ± 1.9
AGTGAA	2.54 ± 0.25	2.23 ± 0.96	3.35 ± 1.5
AGCTAC	1.27 ± 0.29	3.3102 ± 0.0027	4.78 ± 1.9
ACAACT			1.07 ± 0.15
CACAGG	0.41 ± 0.093		1.35 ± 0.051
TATTAA	4.01 ± 2.3	5.12 ± 0.072	6.96 ± 2.6
GTCACC	3.43 ± 0.98	4.83 ± 0.44	6.98 ± 2.7

Sequence	relative kcat/Km [1]	relative kcat/Km [2]	relative kcat/Km [3]
TCCGAT	2.34 ± 0.53	2.91 ± 1.4	4.01 ± 1.3
TTCTGG	0.949 ± 0.38	0.819 ± 0.094	1.66 ± 0.46
GTCTAA	4.58 ± 0.43	7.55 ± 1.7	10.1 ± 4.8
ACAGAG		0.878 ± 0.38	1.94 ± 0.09
TTTAAT	3.19 ± 1.8	3.87 ± 0.24	5.8 ± 2.3
CAGGAG	0.78 ± 0.77		0.626 ± 0.52
GTCCGG			1.17 ± 0.26
TACCAG	2.73 ± 1.4	2.64 ± 1.1	4.81 ± 1.2
GACTCC	3.31 ± 0.62	4.26 ± 0.76	5.61 ± 2
TTCACG	2.05 ± 1.9	2.41 ± 0.2	4.56 ± 1.4
GGATAC	1.9 ± 1.2	1.76 ± 0.55	3.05 ± 0.7
GTCCAG	2.58 ± 1	2.9 ± 0.5	5.48 ± 2
TCGTCA	2.78 ± 1.8	2.51 ± 0.12	3.63 ± 1.3
TTAACT	1.58 ± 0.78	1.54 ± 0.2	2.03 ± 0.47
ATCATC	3.27 ± 0.66	4.72 ± 0.78	6.25 ± 2.5
TACGCG	1.87 ± 1.1	1.66 ± 0.44	3.13 ± 0.89
TACTGT	0.799 ± 0.45	1.56 ± 1.4	1.19 ± 0.64
TGCTAC	2.42 ± 1.5	2.16 ± 0.89	4.62 ± 2.6
TGGGAA		1.31 ± 0.98	1.24 ± 0.69
TACCGG			1.29 ± 0.22
GTCCAT	4.26 ± 0.8	6.41 ± 1.5	9.1 ± 4.4
GCAAAT	2.24 ± 0.9	2.01 ± 0.39	1.93 ± 0.58
TAGGTG			0.812 ± 0.66
TCCTTA	3.84 ± 1.5	4.61 ± 0.54	6.32 ± 2.4
TTTTAC	3.74 ± 1.1	4.76 ± 1.2	7.2 ± 3.2
